PPC-1+TRAIL kill: compounds killing PPC-1 cancer cells with TRAIL present (potentiator screen, no TRAIL-free arm). 0.41% of 220,000 active. cell killing (% activity), % at 4 µM or 5 µM. PPC-1 cells + TRAIL, ATPLite viability luminescence;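 active = cell killing above 50% in the first pass at 4 µM, then a duplicate retest at 5 µM averaging 50% or more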;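 note: plate controls were cells with TRAIL plus DMSO for no effect and medium-only wells lacking cells for full effect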
SENP6 inh: inhibitors of human SENP6 protease | Q9GZR1 | Recombinant SENP6 catalytic domain, aminoluciferin luminescence | inhibition, % at 10 µM | 1.8% of 330,000 active;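 active = inhibition above about 50% at the single tested dose, limit read from the data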;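 note: plate controls were DMSO wells with enzyme for no effect and DMSO wells lacking enzyme for full effect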
SENP8 block-1: SENP8 (human) protease inhibition; recombinant SENP8, Nedd8 substrate fluorescence; 0.64% of 360,000 active; AID 602440; inhibition, % at 20 µM; Q96LD8; in the data active = inhibition mostly above about 40%, no sharp cut-off; inactive = mostly below about 27%
Target sequence (Q96LD8 whole entry, looked up): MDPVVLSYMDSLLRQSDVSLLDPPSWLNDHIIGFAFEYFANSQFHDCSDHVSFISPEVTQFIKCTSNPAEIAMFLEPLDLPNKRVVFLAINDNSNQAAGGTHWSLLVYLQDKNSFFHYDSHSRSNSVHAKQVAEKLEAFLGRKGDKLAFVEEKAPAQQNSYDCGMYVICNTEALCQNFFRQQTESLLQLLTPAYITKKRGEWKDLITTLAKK
SENP7 inh: SENP7 protease inhibition. AID 434973. recombinant SENP7, Z-RLRGG-aminoluciferin luminescence, 40 min. inhibition, % at 5 µM. 1.5% of 330,000 active. Q9BQF6;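 active = inhibition above about 50% at the single test dose, limit read from the data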;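 note: plate controls were DMSO with enzyme for no effect and no enzyme buffer wells for full effect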
Target sequence (Q9BQF6 706-1050 limits assumed): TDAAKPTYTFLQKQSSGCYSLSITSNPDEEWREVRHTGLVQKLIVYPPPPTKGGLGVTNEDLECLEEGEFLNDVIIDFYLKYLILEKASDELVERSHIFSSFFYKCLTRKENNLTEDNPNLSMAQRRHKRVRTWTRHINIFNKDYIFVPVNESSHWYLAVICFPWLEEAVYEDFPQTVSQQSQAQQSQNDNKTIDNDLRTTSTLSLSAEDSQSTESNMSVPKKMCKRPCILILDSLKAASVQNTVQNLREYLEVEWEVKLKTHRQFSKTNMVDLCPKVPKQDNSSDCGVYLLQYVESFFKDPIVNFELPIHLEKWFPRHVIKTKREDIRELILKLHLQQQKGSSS
SENP8 block-2: SENP8 protease inhibition; inhibition, % at 10 µM; AID 2540; 1.2% of 330,000 active; purified SENP8, Z-RLRGG-aminoluciferin cleavage, luminescence; Q96LD8; in the data active = inhibition above about 50%
C8 TRAIL sens: sensitizes caspase-8 expressing cells to TRAIL; inhibition (viability loss, TRAIL sensitization), % at 10 µM; 1% of 360,000 active; AID 624354; NB7+C8 cells + TRAIL, ATPlite viability luminescence;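 active = compounds causing at least 50% loss of cell viability in the single-dose screen, relative to plate controls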
SENP8 confirm: human SENP8 inhibition, confirmed. shares compounds with SENP7 inh. Recombinant SENP8, Z-RLRGG-aminoluciferin luminescence, 60 min. inhibition, % at 12.5 µM. 40% of 6,200 active. AID 488912;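 active = mean inhibition across replicates above about 50%, limit read from the data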
SENP6 confirm: confirmation of human SENP6 protease inhibitors | shares compounds with SENP7 inh | recombinant SENP6, Z-RLRGG-aminoluciferin luminescence | inhibition, % at 12.5 µM | 58% of 6,200 active | AID 488915
SENP7 conf: confirmation of human SENP7 protease inhibitors; 69% of 6,200 active; AID 488917; recombinant SENP7, Z-RLRGG-aminoluciferin luminescence, 40 min; shares compounds with SENP7 inh; inhibition, % at 12.5 µM
Casp3 SENP sel: caspase-3 inhibition (SENP selectivity assay). inhibition, % at 12.5 µM. shares compounds with SENP7 inh. 60% of 6,200 active. purified caspase-3, Z-DEVD-aminoluciferin luminescence, 60 min;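 active = mean inhibition above about 50%, limit read from the data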;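 note: plate controls were enzyme with DMSO for no effect and wells without caspase-3 for full effect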
SENP luc ctr: luminescence interference (SENP counter-screen). shares compounds with SENP7 inh. Pre-incubated SENP8/Z-RLRGG-aminoluciferin, luciferase luminescence interference. inhibition, % at 12.5 µM. 39% of 6,200 active;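 active = mean inhibition above about 50% when retested at one dose, limit read from the data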;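 note: plate controls were DMSO wells with completed reaction for no effect and substrate without enzyme for full effect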
Numbers without * were called inactive; . = no result given. The list is not random: actives were taken first. Their share in the collection is about 3%.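 Rule for the calls, unless noted: active = mean inhibition above about 50% in the one-dose retest (limit read from the data); inactive = the rest.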

SMILES	PPC-1+TRAIL kill	SENP6 inh	SENP8 block-1	SENP7 inh	SENP8 block-2	C8 TRAIL sens	SENP8 confirm	SENP6 confirm	SENP7 conf	Casp3 SENP sel	SENP luc ctr
Cc1ccc2nc(-c3ccc(NC(=O)Cc4cccs4)cc3)[nH]c2c1	7	-18	-263	7	-3	18	.	.	.	.	.
Cc1sc(NC(=O)/C=C/c2ccco2)c(C(=O)O)c1C	31	73*	14	16	50	37	72*	69*	88*	85*	48
C[C@H](CO)N1C[C@H](C)[C@@H](CN(C)S(=O)(=O)c2ccccc2)Oc2ccc(NC(=O)NC3CCCCC3)cc2C1=O	.	-7	3	-8	-3	-22	.	.	.	.	.
O=c1c2ccccc2nnn1CSc1ccccc1	32	87*	27	78*	75*	2	81*	81*	96*	88*	85*
Cc1ccc(NC2=CC(=O)C(=O)c3ccccc32)cc1	49	66*	-134	36	55*	91*	16	66*	33	8	4
Cc1nnc(N/N=C/c2ccc(Br)cc2)n1N	.	12	13	19	-14	-9	.	.	.	.	.
Cc1ccc(/C=N/Nc2cn[nH]c(=O)n2)o1	6	-15	19	1	1	-11	.	.	.	.	.
NC(=S)Nc1cccc2cc3ccccc3cc12	30	61*	-264	19	49	16	51*	60*	74*	28	61*
CC(C)CC(=O)/C(=C/c1ccc(N(C)C)cc1)n1cncn1	.	-30	-10	5	-2	-17	.	.	.	.	.
COc1ccc(/C(N)=N/OC(=O)c2cccs2)cc1	14	77*	11	15	58*	17	64*	74*	95*	75*	82*
COc1ccc2c(c1)CCC1C2CCC2(C)C(O)C(=O)CC12 (stereo not given)	.	.	15	.	.	-10	.	.	.	.	.
Cc1ccccc1NC(C)C(=O)N/N=C/c1ccccc1OCc1cccc(Br)c1 (stereo not given)	1	-15	18	-4	-10	0	.	.	.	.	.
COc1ccc(C(=O)Nc2ccc(N3CCCC3)cc2)cc1Br	.	64*	28	1	60*	-1	1	20	14	48	12
COc1ccccc1CNC(=O)C(C)c1ccc([N+](=O)[O-])cc1 (stereo not given)	5	11	14	-10	3	3	.	.	.	.	.
CCN1CCN(C(=S)NC(=O)c2cccs2)CC1	.	-11	0	-3	3	-21	.	.	.	.	.
O=C(Nc1cccnc1)c1cc(-c2ccc3c(c2)OCO3)on1	17	77*	-58	96*	19	10	26	28	62*	79*	31
CCOc1ccc(/C(C)=N\NC(=O)Cc2ccccc2)cc1	.	96*	29	-5	7	-2	-2	-11	-6	-4	-8
Cc1ccc(C(=O)COC(=O)c2ccc(Cl)c(N)c2)s1	.	66*	-17	56*	54*	-2	50*	48	84*	46	49
CSc1ccc(C(=O)/C=C/c2ccc(N)cc2)cc1	44	71*	11	56*	28	55*	83*	65*	87*	40	88*
CCN(CC)S(=O)(=O)c1cccc(C(=O)NC(Cc2c[nH]c3ccccc23)c2nnc3n2CCC3)c1 (stereo not given)	5	13	7	-3	0	6	.	.	.	.	.
Cc1cccc(/C(N)=N/OC(=O)c2ccc(Cl)cc2Cl)c1	46	94*	15	98*	97*	62*	99*	100*	103*	99*	96*
CCOc1ccc(-c2nnc(-c3ccccc3)o2)cc1	27	96*	-131	93*	91*	58*	9	8	9	2	3
CCOc1ccc(NC(=S)Nc2cccc3ccccc23)cc1	.	88*	-404	34	50*	8	9	9	11	3	10
COc1cccc(C(=O)COC(=O)c2cccs2)c1	.	84*	8	86*	77*	-12	1	81*	97*	84*	82*
O=C(Nc1cccc(Cl)c1)N1CCc2ccccc2C1	.	51*	8	49	35	3	47	42	78*	43	31
SMILES	PPC-1+TRAIL kill	SENP6 inh	SENP8 block-1	SENP7 inh	SENP8 block-2	C8 TRAIL sens	SENP8 confirm	SENP6 confirm	SENP7 conf	Casp3 SENP sel	SENP luc ctr
COc1cccc(/C=C/C(=O)OCC(=O)Nc2ccc(Cl)cn2)c1	8	-6	-320	-7	-8	4	.	.	.	.	.
COC(=O)c1ccc(-c2nc3cc(Cl)c(N)cc3s2)cc1	33	63*	-409	97*	28	83*	-18	-4	18	38	-5
Cc1ccc2nc(CCCc3nc4ccc(C)cc4[nH]3)[nH]c2c1	.	1	7	-2	-2	8	.	.	.	.	.
CN(C)C(=O)CN1CCN(Cc2nc(CC3CC3)no2)CC1	-2	73*	13	2	6	-21	5	-2	-2	-3	0
N/C(=N\OC(=O)c1ccccc1Br)c1cccc([N+](=O)[O-])c1	.	85*	24	82*	66*	27	59*	52*	83*	51*	66*
CC1(C(=O)NS(=O)(=O)C2CC2)CCN(C(=O)C2(c3ccc(Cl)cc3)CCCC2)C1 (stereo not given)	.	.	3	.	.	-12	.	.	.	.	.
CCOC(=O)N1CCN(C2=C(NS(=O)(=O)c3ccc(C)cc3)C(=O)c3ccccc3C2=O)CC1	.	64*	82*	36	35	53*	5	26	3	5	-7
CC1CCN(S(=O)(=O)c2ccc(NC(=O)c3ccncc3)cc2)CC1	.	-5	2	1	-1	5	.	.	.	.	.
COc1cc(C(C#N)N2N=C(c3ccccc3)CC2c2ccccc2)ccc1O (stereo not given)	6	66*	22	78*	21	5	-4	-2	4	10	9
O=C(COc1ccc(F)cc1Br)Nc1ccccc1N1CCOCC1	.	-1	24	6	-7	0	.	.	.	.	.
CC(=O)N(C)c1ccc(NC(=O)Nc2ccccc2C)cc1	12	63*	16	58*	33	15	40	41	79*	83*	63*

Screening results from PubChem.
